PubChem BioAssay (NCATS)
Several values for one entry are separate records, joined by “and”; a condition that tells them apart may be missing. Identical values can stand only once. Records with an inconclusive call do not appear. A call without a number means that no potency is given here. Activity calls are given as the source filed them. Calls come from the whole dose curve; as a rule, active = well fitted curve in the direction sought with a large enough effect; inconclusive = small, poorly fitted or top-dose-only effect, or another doubt; inactive = no such curve, though single readings can be large; an effect the other way counts as inactive or inconclusive.

Assays:
[1] = qHTS of pediatric cancer cell lines to identify multiple opportunities for drug repurposing: Confirmatory screen for DAOY cells (AID 1347114); note: nearly all actives have a fitted effect of over 65% in size; note: potency is the fitted concentration of half-maximal effect
Method in brief: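 Viability measured as metabolically active cells via CellTiter-Glo luminescence following 48 hours of compound exposure, 11-point dilutions in confirmatory testing. 500-1,000 cells/well plated 5 hours before dosing; controls were DMSO and 2.3 µM bortezomib.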

[2] = qHTS of pediatric cancer cell lines to identify multiple opportunities for drug repurposing: Confirmatory screen for NB-EBc1 cells (AID 1347115);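 note: cells exposed to compound for 48 h before the viability read; nearly all actives have a fitted effect of over 45% in size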; note: potency is the fitted concentration of half-maximal effect
Method in brief: (§1)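 Viability after 48 h compound treatment at 37C, 500-1,000 cells/well, read as ATP luminescence with CellTiter-Glo. Primary screens used 11-point (MIPE, 0.78 nM-46 µM) or 8-point (NPC, 0.59 nM-46 µM) final concentrations; follow-up screens used 11-point dilutions.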

[3] = qHTS of pediatric cancer cell lines to identify multiple opportunities for drug repurposing: Confirmatory screen for TC32 cells (AID 1347118);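 note: cells exposed to compound for 48 h before the read; nearly all actives have a fitted effect of over 65% in size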; note: potency is the fitted concentration of half-maximal effect
Method in brief: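 Measured quantity: luminescence from CellTiter-Glo, reflecting metabolically active TC32 cells following 48 h of compound. Curves came straight from multi-point titrations, with 8 or 11 points in primary and 11 in confirmatory screening.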

[4] = qHTS of pediatric cancer cell lines to identify multiple opportunities for drug repurposing: Confirmatory screen for MG 63 (6-TG R) cells (AID 1347119); note: nearly all actives have a fitted effect of over 55% in size; note: potency is the fitted concentration of half-maximal effect
Method in brief: as §1

[5] = qHTS of pediatric cancer cell lines to identify multiple opportunities for drug repurposing: Confirmatory screen for control Hh wild type fibroblast cells (AID 1347121); note: nearly all actives have a fitted effect of over 70% in size; note: potency is the fitted concentration of half-maximal effect
Method in brief: as §1

[6] = qHTS of pediatric cancer cell lines to identify multiple opportunities for drug repurposing: Confirmatory screen for U-2 OS cells (AID 1347122); note: nearly all actives have a fitted effect of over 65% in size; note: potency is the fitted concentration of half-maximal effect
Method in brief: as §1

[7] = qHTS of pediatric cancer cell lines to identify multiple opportunities for drug repurposing: Confirmatory screen for Rh41 cells (AID 1347123);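 note: 48 h compound exposure; nearly all actives have a fitted effect of over 60% in size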; note: potency is the fitted concentration of half-maximal effect
Method in brief: as §1

[8] = qHTS of pediatric cancer cell lines to identify multiple opportunities for drug repurposing: Confirmatory screen for RD cells (AID 1347124);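 note: cells exposed to compound for 48 h before viability readout; nearly all actives have a fitted effect of over 65% in size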; note: potency is the fitted concentration of half-maximal effect
Method in brief: as §1

[9] = qHTS of pediatric cancer cell lines to identify multiple opportunities for drug repurposing: Confirmatory screen for Rh18 cells (AID 1347125); note: nearly all actives have a fitted effect of over 55% in size; note: potency is the fitted concentration of half-maximal effect
Method in brief: as §1

[10] = qHTS of pediatric cancer cell lines to identify multiple opportunities for drug repurposing: Confirmatory screen for Saos-2 cells (AID 1347127); note: nearly all actives have a fitted effect of over 60% in size; note: potency is the fitted concentration of half-maximal effect
Method in brief: as §1

[11] = qHTS of pediatric cancer cell lines to identify multiple opportunities for drug repurposing: Confirmatory screen for OHS-50 cells (AID 1347128);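 note: compound exposure lasted 48 h at 37 degrees C; nearly all actives have a fitted effect of over 55% in size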; note: potency is the fitted concentration of half-maximal effect
Method in brief: as §1

[12] = qHTS of pediatric cancer cell lines to identify multiple opportunities for drug repurposing: Confirmatory screen for LAN-5 cells (AID 1347113); note: nearly all actives have a fitted effect of over 65% in size; note: potency is the fitted concentration of half-maximal effect
Method in brief: as §1

[13] = molecular target: N-terminal Xaa-Pro-Lys N-methyltransferase 1 (Homo sapiens) (UniProt Q9BV86); experiment: qHTS Assay for Inhibitors of N-terminal methyltransferase 1 (NTMT1): LOPAC validation of the NTMT1 SAHH-coupled ThioGlo3 Assay (AID 1347143);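 note: SAH from peptide methylation measured as thiol fluorescence via SAHH coupling and ThioGlo3; nearly all actives have a fitted effect of over 70% in size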; note: potency is the fitted concentration of half-maximal effect
N-terminal Xaa-Pro-Lys N-methyltransferase 1 (Homo sapiens), sequence (Q9BV86 whole entry, looked up): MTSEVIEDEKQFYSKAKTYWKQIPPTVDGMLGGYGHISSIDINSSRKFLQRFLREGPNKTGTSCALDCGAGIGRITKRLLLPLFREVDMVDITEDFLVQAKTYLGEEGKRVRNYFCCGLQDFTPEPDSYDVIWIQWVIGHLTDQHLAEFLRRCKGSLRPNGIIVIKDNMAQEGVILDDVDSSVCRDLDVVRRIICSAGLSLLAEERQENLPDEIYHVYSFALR
Method in brief: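 Steps: dispense 125nM NTMT1; pin-transfer test compounds at several concentrations, with 1uM RCC1-6 peptide as control; incubate 1 min; start with reagent holding 100uM SAM, 10uM SAHH, 15uM ThioGlo3; read at 0 and 30 min.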

[14] = tested on: Zika virus NS2B-NS3 protease (unlinked); experiment: Optimization of GU AMC qHTS for Zika virus inhibitors: Unlinked NS2B-NS3 protease assay (AID 1347151); note: nearly all actives have a fitted effect of over 80% in size; note: potency is the fitted concentration of half-maximal effect
Method in brief: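 Noncovalent complex of NS2B hydrophilic domain and NS3 protease domain, 25 nM final, in 10 mM Tris-HCl pH 8.0, 0.01% Tween 20. AMC fluorescence change over 15 min at room temperature was fitted to a 4-parameter Hill equation.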

[15] = tested on: Zika virus NS2B-NS3 protease; experiment: Primary screen GU AMC qHTS for Zika virus inhibitors (AID 1347154); note: nearly all actives have a fitted effect of over 70% in size
Method in brief: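 Unlinked Zika NS2B hydrophilic domain–NS3 protease complex at 25 nM in 10 mM Tris-HCl pH 8.0, 0.01% Tween 20, with an AMC peptide substrate. Fluorescence change (340/450 nm) over 15 min at room temperature, normalized to controls, fitted to 4-parameter Hill.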

[16] = molecular target: Furin (Homo sapiens) (UniProt P09958); experiment: Furin counterscreen qHTS for Zika virus inhibitors (AID 1347149); note: nearly all actives have a fitted effect of over 70% in size; note: potency is the fitted concentration of half-maximal effect
Furin (Homo sapiens), sequence (P09958 whole entry, looked up): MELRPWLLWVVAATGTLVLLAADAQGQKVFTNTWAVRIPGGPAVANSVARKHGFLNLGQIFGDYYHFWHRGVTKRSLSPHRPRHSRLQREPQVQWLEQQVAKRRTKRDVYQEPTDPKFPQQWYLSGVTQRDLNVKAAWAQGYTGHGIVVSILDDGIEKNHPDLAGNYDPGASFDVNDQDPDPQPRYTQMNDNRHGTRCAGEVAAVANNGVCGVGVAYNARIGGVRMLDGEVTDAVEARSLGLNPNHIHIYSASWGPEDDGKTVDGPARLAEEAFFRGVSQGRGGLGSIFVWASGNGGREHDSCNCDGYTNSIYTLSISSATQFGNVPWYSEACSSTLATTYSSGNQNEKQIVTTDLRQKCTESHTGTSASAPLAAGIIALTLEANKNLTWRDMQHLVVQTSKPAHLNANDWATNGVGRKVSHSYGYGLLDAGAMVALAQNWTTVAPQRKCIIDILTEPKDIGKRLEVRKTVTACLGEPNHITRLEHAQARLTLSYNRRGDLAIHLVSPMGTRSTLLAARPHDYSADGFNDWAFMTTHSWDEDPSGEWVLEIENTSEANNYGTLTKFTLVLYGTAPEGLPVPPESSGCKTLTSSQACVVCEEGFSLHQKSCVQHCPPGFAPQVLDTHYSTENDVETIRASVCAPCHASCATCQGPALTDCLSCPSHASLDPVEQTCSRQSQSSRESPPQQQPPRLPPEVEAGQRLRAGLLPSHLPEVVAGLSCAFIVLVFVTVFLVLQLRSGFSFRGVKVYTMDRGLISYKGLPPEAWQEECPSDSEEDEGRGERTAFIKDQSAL
Method in brief: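 Counterscreen measures cleavage of 2 microM BOC-RVRR-AMC, below its ~15 microM Km, by 5 nM full-length human furin at pH 7.0 after a 15-min compound preincubation. Inhibition derives from the 15-min fluorescence increase at 37C.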

[17] = tested on: Zika virus NS2B-NS3 protease (linked construct); experiment: Confirmatory screen NINDS AMC qHTS for Zika virus inhibitors (AID 1347152)
Method in brief: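 Purified NS2B-NS3 protease with NS2B hydrophilic domain linked to NS3 protease domain by flexible linker, 1 nM final in 10 mM Tris-HCl pH 8.0, 0.01% Tween 20. Compounds preincubated 15 min, room temperature; Bz-Nle-KRR-AMC 10 microM (Km 18.3 µM); 15-min fluorescence change, 4-parameter Hill fit.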

[18] = tested on: Zika virus NS2B-NS3 protease (unlinked complex); experiment: Confirmatory screen GU AMC qHTS for Zika virus inhibitors (AID 1347153); note: nearly all actives have a fitted effect of over 70% in size
Method in brief: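 Unlinked enzyme 25 nM, Tris pH 8.0/0.01% Tween 20; cpd 15 min RT, dark; + AMC substrate 10 µM (Km 18.3 µM); 340/450 nm read at t0 and 15 min; % inhibition → 4-param fit.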

[19] = ZIKV-mCherry secondary qHTS for Zika virus inhibitors (AID 1347158); note: top concentration of the series differs between compounds
Method in brief: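 This orthogonal imaging screen measured ZIKV-mCherry infection of Vero cells exposed to compound, MOI 1, 48-72 h. Percent infection came from segmented nuclei scored mCherry-positive above 3 SD of negative controls.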

Compound	Potency [1]	Potency [2]	Potency [3]	Potency [4]	Potency [5]	Potency [6]	Potency [7]	Potency [8]	Potency [9]	Potency [10]	Potency [11]	Potency [12]	Potency [13]	Potency [14]	Potency [15]	Potency [16]	Potency [17]	Potency [18]	Potency [19]
CCN(CCO)CCCC(C)Nc1ccnc2cc(Cl)ccc12 (stereo unspecified)	inactive	inactive	inactive	inactive	inactive	inactive	inactive	inactive	inactive	inactive	inactive	–	–	–	–	–	–	–	–
Nc1ccn([C@@H]2O[C@H](CO)[C@@H](O)C2O)c(=O)n1 (stereo partly specified)	inactive	inactive	–	inactive	inactive	inactive	inactive	inactive	–	inactive	inactive	inactive	–	–	–	–	–	–	–
CCN(CC)C(=S)SSC(=S)N(CC)CC	9.27 µM (active)	–	0.293 µM (active)	inactive	inactive	11.7 µM (active)	0.261 µM (active)	4.65 µM (active)	–	16.5 µM (active)	–	0.147 µM (active)	4.47 µM (active)	inactive	inactive	–	–	–	–
COc1cc(C(C)=O)ccc1OCCCN1CCC(c2noc3cc(F)ccc23)CC1	–	inactive	20.8 µM (active)	inactive	inactive	–	18.5 µM (active)	inactive	inactive	inactive	–	–	–	–	–	–	–	–	–
CC(S)C(=O)NCC(=O)O (stereo unspecified)	–	inactive	inactive	inactive	inactive	–	–	–	inactive	inactive	inactive	inactive	–	–	inactive	–	–	–	–
Cc1ccc(Nc2nccc(N(C)c3ccc4c(C)n(C)nc4c3)n2)cc1S(N)(=O)=O	–	–	–	inactive	–	18.5 µM (active)	10.4 µM (active)	inactive	–	–	–	inactive	–	–	inactive	–	–	–	–
c1cnc2cc3c(cc2n1)C1CNCC3C1	inactive	inactive	–	inactive	inactive	inactive	inactive	inactive	–	–	inactive	inactive	–	inactive	inactive	–	–	–	–
CCCCc1ccc2nc(NC(=O)OC)[nH]c2c1	0.185 µM (active)	1.47 µM (active)	0.293 µM (active)	185 nM (active)	–	0.329 µM (active)	0.131 µM (active)	0.369 µM (active)	8.27 µM (active)	0.233 µM (active)	0.329 µM (active)	8.27 µM (active)	–	–	inactive	–	–	–	–
CS(=O)(=O)OCCCCOS(C)(=O)=O	inactive	inactive	–	inactive	inactive	inactive	inactive	inactive	inactive	–	inactive	–	–	–	inactive	–	–	–	–
CC1(C)C(=O)N(CCN2CCC(C(=O)c3ccc(F)cc3)CC2)c2ccccc21	inactive	–	7.37 µM (active)	inactive	inactive	–	–	inactive	inactive	inactive	–	inactive	inactive	inactive	inactive	–	–	–	–
CN(C)c1ccc(O)c2c1C[C@H]1C[C@H]3[C@H](N(C)C)C(=O)C(C(N)=O)=C(O)[C@@]3(O)C(=O)C1=C2O	–	inactive	5.85 µM (active)	–	inactive	inactive	inactive	inactive	inactive	inactive	inactive	inactive	–	–	–	inactive	inactive	inactive	–
CC[C@]1(O)C[C@H]2CN(CCc3c([nH]c4ccccc34)[C@@](C(=O)OC)(c3cc4c(cc3OC)N(C=O)[C@H]3[C@@](O)(C(=O)OC)[C@H](OC(C)=O)[C@]5(CC)C=CCN6CC[C@]43[C@@H]65)C2)C1	82.7 nM (active) and 92.8 nM (active)	827 nM (active) and 4.14 µM (active)	26.1 nM (active) and 117 nM (active)	46.5 nM (active) and 329 nM (active)	inactive	414 nM (active) and 585 nM (active)	23.3 nM (active) and 18.5 nM (active)	52.2 nM (active) and 147 nM (active)	inactive	8.3 nM (active) and 165 nM (active)	–	58.5 nM (active) and 827 nM (active)	–	–	–	–	–	–	–
CCN(CC)CCOc1ccc(Nc2ncc3cc(-c4c(Cl)cccc4Cl)c(=O)n(C)c3n2)cc1	1.65 µM (active)	18.5 µM (active)	2.61 µM (active)	261 nM (active)	–	0.657 µM (active)	9.27 µM (active)	2.33 µM (active)	14.7 µM (active)	1.47 µM (active)	1.31 µM (active)	–	–	inactive	inactive	–	–	–	–
Cc1ccc(NC(=O)c2ccc(CN3CCN(C)CC3)cc2)cc1Nc1nccc(-c2cccnc2)n1	16.5 µM (active)	inactive	–	inactive	inactive	inactive	inactive	inactive	inactive	inactive	–	–	–	–	–	–	–	–	–
Cc1cc(C2CCCCC2)n(O)c(=O)c1	–	16.5 µM (active)	4.65 µM (active)	20800 nM (active)	–	–	–	–	–	–	–	5.85 µM (active)	–	–	inactive	–	–	–	–
CN(C)c1ccc2nc3ccc(=[N+](C)C)cc-3sc2c1	4.65 µM (active)	6.57 µM (active)	2.61 µM (active)	928 nM (active)	18.5 µM (active)	2.93 µM (active)	2.61 µM (active)	14.7 µM (active)	6.57 µM (active)	1.17 µM (active)	8.27 µM (active)	3.69 µM (active)	–	–	–	–	–	–	–
Cc1nc(Nc2ncc(C(=O)Nc3c(C)cccc3Cl)s2)cc(N2CCN(CCO)CC2)n1	16.5 µM (active)	inactive	inactive	–	inactive	3.29 µM (active)	2.61 µM (active)	inactive	0.208 µM (active)	inactive	inactive	–	–	398 µM (active)	inactive	50.1 µM (active)	–	–	inactive
